Compounds without any hit were thinned out: in the full panel of roughly 83,000, 20% have a hit.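 Method: cells in 96-well plates; compound added at one concentration; 48 h incubation; percent growth measured; values under 10 scored active.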 Values without a mark were called inactive. Active and inactive are the calls of the source.
Test system: BT-549 breast
Experiment: NCI-60 one-dose screen, 48 h (100 = growth as untreated, 0 = no growth, -100 = all killed)
Conditions: 10 µM unless noted

SMILES | growth
Clc1cccc(CNc2c3ccccc3nc3ccccc23)c1 | 59.1%
CC(C)(C)c1ccc(OC(=O)Nc2ccccc2)cc1 | 87.5%
O=C(/C=C/c1ccco1)c1ccccc1O | 95.6%
CC(C)CC(=O)C(CCc1ccccn1)C(C)C (stereo unspecified) | 108%
Cc1nn(-c2ccccc2)c2nc3c(nc12)C1=NCCN1C(c1ccc(Cl)cc1)N3 (stereo unspecified) | 98.3%
Cc1cc([N+](=O)[O-])c(C)cc1N | 101%
O=C1/C(=C/c2cc(F)cc(F)c2)Cc2cc(F)cc(F)c21 | 96.5%
N/C(=N\OC(=O)c1ccccc1)C(C(=O)NOC(=O)c1ccccc1)C1CCCCC1 (stereo unspecified) | 74.4%
CCN(CC)CCNC(=O)C(F)(F)C(F)(F)C(F)(F)F | 98.7%
O=C(Nc1ccncc1)C(=O)c1cn(S(=O)(=O)c2cccc(Cl)c2F)c2ccccc12 | 62.1%
CC(=O)Oc1c(Cl)c(Cl)c(Cl)c(Cl)c1Cl | 95.4%
COc1cnc2c(c1)C(=O)c1c-2n(CCCN2CCNCC2)c(=O)c2cc(Cl)ccc12 | 45.7%
Cc1cc(C#Cc2ccc(C(C)(C)C)cc2)ccc1-n1c(/C=C/c2c(Cl)cccc2Cl)nc2ccccc2c1=O | 105%
CS(=O)(=O)c1ccc(C(=O)N/N=C/c2ccccc2Cl)cc1 | 92.7%
O=C(/C=C/c1ccccc1)c1c[nH]c2ccccc2c1=O | -4.65% (active)
COC(=O)[C@H](Cc1cn(C)cn1)NC(=O)[C@H](CC(C)C)NC(=O)Nc1cc(C(F)(F)F)cc(C(F)(F)F)c1 | -95.6% [100 µM] (active)

— PubChem BioAssay (NCI)
